{
  "source": "PubChem BioAssay AID372",
  "about": "(MTDP, 2006)",
  "note": "Hit rate of the full screen: of about 100,000 compounds, about 770 (0.77%) were called active. Rule as the data show it: active = inhibition above about 50%; inactive = the rest. Shown is part of a subset that was picked to be rich in actives.",
  "data": [
    {"biological_target": "Gag-Pol polyprotein (Human immunodeficiency virus type 1 group M subtype B (isolate HXB2)) (UniProt P04585)", "experiment": "RNase H inhibition, HIV 1 Gag Pol polyprotein, FRET biochemical assay, screening (AID 372)", "conditions": "HIV-1 RT RNase H, FRET RNA/DNA substrate fluorescence; at 10 µM; stronger effect = higher value", "values": [
      {"smiles": "CCCOC(=O)c1ccc(NC(=S)NC(=O)c2ccc(OCCC)cc2)cc1", "inhibition": "20% (inactive)"},
      {"smiles": "Cc1cc2c(cc1C)CN(c1cccc(C(=O)N/N=C/c3ccco3)c1)C2", "inhibition": "21% (inactive)"},
      {"smiles": "O=C(COc1ccccc1Cl)Nc1cccc(NC(=O)c2ccccc2)c1", "inhibition": "6% (inactive)"},
      {"smiles": "O=C(Nc1cccc(C(F)(F)F)c1)c1ccc(I)cc1", "inhibition": "1% (inactive)"},
      {"smiles": "CSc1nnc2c(n1)[nH]c1c(C)cccc12", "inhibition": "10% (inactive)"},
      {"smiles": "O=C(Nc1ccccc1C#Cc1ccccc1)C(c1ccccc1)c1ccccc1", "inhibition": "8% (inactive)"},
      {"smiles": "Cc1ccc(-c2ccccc2)n1-c1ccc(Cl)c(C(=O)O)c1", "inhibition": "3% (inactive)"},
      {"smiles": "CCCOc1ccccc1C1C(C(=O)OCC2CCCO2)=C(C)NC2=C1C(=O)CCC2", "note": "(stereo not drawn)", "inhibition": "6% (inactive)"},
      {"smiles": "CC(C)=NNC(=O)C(=O)Nc1ccc(Cl)c(Cl)c1", "inhibition": "12% (inactive)"},
      {"smiles": "Cc1ccc(N(CC(=O)N/N=C/c2cccc(Cl)c2)S(=O)(=O)c2ccc(F)cc2)cc1", "inhibition": "13% (inactive)"},
      {"smiles": "Cc1sc2nc(-c3ccc(Br)cc3)[nH]c(=O)c2c1C", "inhibition": "8% (inactive)"},
      {"smiles": "COc1cc(/C=N\\NC(=O)CSc2nc3ccccc3o2)ccc1O", "inhibition": "25% (inactive)"},
      {"smiles": "Cc1ccc(/C(N)=N/OC(=O)c2ccc(C)cc2Cl)cc1", "inhibition": "10% (inactive)"},
      {"smiles": "O=C1C2C3C=CC(CC3)C2C(=O)N1/N=C/c1ccccc1I", "note": "(stereo not drawn)", "inhibition": "59% (active)"},
      {"smiles": "CCOC(=O)c1ccc(NC(=S)NCCO)cc1", "inhibition": "0% (inactive)"},
      {"smiles": "O=C1/C(=C/c2cccs2)SC(=S)N1CCCC(=O)N(Cc1ccccc1)c1ccccc1", "inhibition": "50% (active)"},
      {"smiles": "CC(=O)Nc1ccc(S(=O)(=O)Oc2cccc(/C=C3\\SC(=S)NC3=O)c2)cc1", "inhibition": "8% (inactive)"},
      {"smiles": "Cc1ccc2nc(-c3ccc(C)c(NC(=O)c4ccc5ccccc5c4)c3)oc2c1", "inhibition": "19% (inactive)"},
      {"smiles": "CCOc1cc(C(=O)Nc2ccc(OC)c(Cl)c2)cc(OCC)c1OCC", "inhibition": "8% (inactive)"},
      {"smiles": "Clc1ccc(Oc2sc(Nc3cccc(Cl)c3)nc2-c2ccccc2)cc1", "inhibition": "21% (inactive)"},
      {"smiles": "COc1ccccc1CC(=O)Nc1cc(C)ccn1", "inhibition": "53% (active)"},
      {"smiles": "COc1cccc(OCCCCOc2ccc(Cl)cc2C)c1", "inhibition": "29% (inactive)"},
      {"smiles": "O=C(COc1ccc(Cl)cc1Cl)Nc1ccc(-c2nc3ccccc3s2)c(O)c1", "inhibition": "27% (inactive)"},
      {"smiles": "N#C/C(=C\\Nc1ccc(S(=O)(=O)Nc2nccs2)cc1)c1nc(-c2ccc(-c3ccccc3)cc2)cs1", "inhibition": "16% (inactive)"},
      {"smiles": "CCC(C(=O)Nc1cc(Cl)ccc1OC)c1ccccc1", "note": "(stereo not drawn)", "inhibition": "29% (inactive)"},
      {"smiles": "O=C(Nc1ccc2ccccc2c1)c1cc(I)ccc1Cl", "inhibition": "23% (inactive)"},
      {"smiles": "CC(C)C(=O)NC(c1ccc(N(C)C)cc1)c1ccc2cccnc2c1O", "note": "(stereo not drawn)", "inhibition": "7% (inactive)"},
      {"smiles": "CCc1nc(NC(=O)NS(=O)(=O)c2ccccc2C(=O)OC)nc(OC)n1", "inhibition": "6% (inactive)"},
      {"smiles": "CCOC(=O)c1c(NC(=O)CN2C(=O)S/C(=C\\c3ccccc3)C2=O)sc2c1CCCC2", "inhibition": "10% (inactive)"},
      {"smiles": "COc1cccc(N2C(=O)/C(=C/c3c(OC)cc(OC)cc3OC)C(=O)NC2=S)c1", "inhibition": "1% (inactive)"},
      {"smiles": "COc1ccc(C(=O)CSc2nc3c(c(-c4ccc(C)o4)c2C#N)CCCC3)cc1", "inhibition": "15% (inactive)"},
      {"smiles": "CCOC(=O)c1c(NC(=O)Cc2ccccc2)sc(C)c1C", "inhibition": "0% (inactive)"},
      {"smiles": "O=C(NC(=S)Nc1cccc(C(F)(F)F)c1)c1ccc(-c2ccc(Cl)cc2)o1", "inhibition": "10% (inactive)"},
      {"smiles": "O=C(COC(=O)c1ccccc1I)c1ccc2c(c1)OCCO2", "inhibition": "57% (active)"},
      {"smiles": "COc1ccc(/C=C(C(=O)O)/C(C)=C/C(=O)O)c(OC)c1", "inhibition": "7% (inactive)"},
      {"smiles": "CC(=O)c1cc(C#N)c(SCC(=O)c2ccc(O)c(O)c2)nc1C", "inhibition": "75% (active)"},
      {"smiles": "O=C(Nc1nccs1)c1sc2ccccc2c1Cl", "inhibition": "7% (inactive)"},
      {"smiles": "O=C(N/N=C/c1cccc(Cl)c1Cl)c1ccc(O)c(O)c1", "inhibition": "56% (active)"},
      {"smiles": "O=c1c2c3c(sc2ncn1/N=C/c1ccc(Br)o1)CCCC3", "inhibition": "25% (inactive)"},
      {"smiles": "Cc1ccc(/C=C2/SC(=S)N(CCC(=O)Nc3ccc(Br)cc3)C2=O)cc1", "inhibition": "0% (inactive)"},
      {"smiles": "COC(=O)c1ccc(-c2ccc(/C=C3\\SC(=O)N(c4ccccc4)C3=O)o2)cc1", "inhibition": "57% (active)"},
      {"smiles": "Cc1ccc(S(=O)(=O)Oc2ccc(/C=C3\\SC(=S)NC3=O)cc2)cc1[N+](=O)[O-]", "inhibition": "57% (active)"},
      {"smiles": "Cc1ccc(OCC(=O)Nc2nc(-c3ccccc3)cs2)c(C)c1", "inhibition": "5% (inactive)"},
      {"smiles": "COc1ccccc1NC(=O)CCN1C(=O)/C(=C/c2ccc(C)cc2)SC1=S", "inhibition": "11% (inactive)"},
      {"smiles": "CC(NC(=O)CN1C(=O)c2ccccc2C1=O)c1ccccc1", "note": "(stereo not drawn)", "inhibition": "3% (inactive)"},
      {"smiles": "Cc1cc2ncn(S(=O)(=O)c3cc([N+](=O)[O-])ccc3Cl)c2cc1C", "inhibition": "57% (active)"},
      {"smiles": "Cc1ccc(/C=C2/SC(=O)N(CO)C2=O)cc1", "inhibition": "0% (inactive)"},
      {"smiles": "COc1cc([N+](=O)[O-])ccc1NC(=O)c1ccc(-c2cc(Cl)ccc2Cl)o1", "inhibition": "60% (active)"}
    ]}
  ]
}
